Inconclusive results are not listed. Values without a mark were called inactive. The call rests on the fitted dose curve; in most records, active means well fitted cell-killing curve with a large enough effect; inconclusive means small, poorly fitted or top-dose-only effect; inactive means flat fitted curve, though single readings scatter.
assay: Vero cells viability qHTS for Zika virus inhibitors (AID 1347167); conditions: cytotoxicity counter-screen (Zika); series mostly up to 45.9 µM; activity change, negative = cytotoxicity: at the top concentration
In short: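 Luminescent ATP readout (CellTiter Glo) after 30 min at 37 degrees C gives viability; cells in DMEM + 4% FBS were treated 24 to 48 hours with compound, following overnight attachment.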
On the % scale 0 is the no-effect control and ±100 the full control effect.

With `C=NC(C(=O)N[C@H]1C(=O)N2C1SC(C)(C)C2C(=O)O)c1ccccc1` (stereo partly drawn) as the compound, how does the “activity change, negative = cytotoxicity” value read?
Its value is -0.393%.

Which “activity change, negative = cytotoxicity” value does the source give for `CCOc1nc2cccc(C(=O)OC(C)OC(=O)OC3CCCCC3)c2n1Cc1ccc(-c2ccccc2-c2nn[nH]n2)cc1` (stereo not drawn) here?
The value was -12.6%.

For `CC(C)=CCCC1(C)C=Cc2c(O)c3c(c(CC=C(C)C)c2O1)OC12C(=CCCC1C(C)(C)O[C@@]2(C/C=C(\C)C(=O)O)C(=O)O)C3=O` (stereo partly drawn), which “activity change, negative = cytotoxicity” value is on record?
Its value is -1.09%.

For `O=C(O)c1cc(NCc2cc(O)ccc2O)ccc1O`, which “activity change, negative = cytotoxicity” value is on record?
The value was -3.68%.

With `CN(C)[C@@H]1C(=O)C(C(=O)NCN2CCCC2)=C(O)[C@@]2(O)C(=O)C3=C(O)c4c(O)cccc4[C@@](C)(O)[C@H]3C[C@@H]12` as the compound, how does the “activity change, negative = cytotoxicity” value read?
The value was -7.49%.

With `Cc1cc(C)cc(C(=O)N(C)[C@H](Cc2ccc(-c3ccccc3)cc2)C(=O)N[C@@H](Cc2c[nH]c3ccccc23)C(=O)O)c1` as the compound, how does the “activity change, negative = cytotoxicity” value read?
Its value is -3.27%.

For `CCCCc1nn(-c2ccccc2C(F)(F)F)c(=O)n1Cc1ccc(-c2ccccc2S(=O)(=O)NC(=O)c2sccc2C)cc1`, which “activity change, negative = cytotoxicity” value is on record?
Its value is 0.821%.

Which “activity change, negative = cytotoxicity” value does the source give for `Cc1c(-c2ccc(O)cc2)nn(-c2ccc(O)cc2)c1-c1ccc(OCCN2CCCCC2)cc1` here?
The value was -5.98%.

— PubChem BioAssay (NCATS)
